An excerpt weighted towards active compounds, which were near 3.4% of everything screened.
TEAD-YAP block = TEAD-YAP interaction inhibition; HEK-TIYL cells, TEAD-Gal4/YAP UAS-luciferase luminescence; inhibition, % at 9.12 µM; actives 1.4% (n = 640,000); in the data active = inhibition above about 32%;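 note: 0% = median of test compound wells and 100% = reference inhibitor wells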
MITF inh = inhibitors of human MITF | O75030 | AlphaScreen MITF homodimerization, bead proximity signal | inhibition, % at 2.6 µM | actives 0.91% (n = 650,000) | AID 1259374; in the data active = inhibition above about 50%;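 note: 0% = vehicle wells with protein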
FBW7 activator = activators of human E3 ligase FBW7 | actives 0.13% (n = 650,000) | normalized activity (activation), % at 26.1 µM | AlphaScreen FBW7–phospho-cyclin E peptide binding, activator screen | AID 1259310; in the data active = normalized activity above about 1.9%;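 note: purified mutant Fbw7 with reduced substrate affinity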
Target sequence (Q969H0 whole entry, looked up): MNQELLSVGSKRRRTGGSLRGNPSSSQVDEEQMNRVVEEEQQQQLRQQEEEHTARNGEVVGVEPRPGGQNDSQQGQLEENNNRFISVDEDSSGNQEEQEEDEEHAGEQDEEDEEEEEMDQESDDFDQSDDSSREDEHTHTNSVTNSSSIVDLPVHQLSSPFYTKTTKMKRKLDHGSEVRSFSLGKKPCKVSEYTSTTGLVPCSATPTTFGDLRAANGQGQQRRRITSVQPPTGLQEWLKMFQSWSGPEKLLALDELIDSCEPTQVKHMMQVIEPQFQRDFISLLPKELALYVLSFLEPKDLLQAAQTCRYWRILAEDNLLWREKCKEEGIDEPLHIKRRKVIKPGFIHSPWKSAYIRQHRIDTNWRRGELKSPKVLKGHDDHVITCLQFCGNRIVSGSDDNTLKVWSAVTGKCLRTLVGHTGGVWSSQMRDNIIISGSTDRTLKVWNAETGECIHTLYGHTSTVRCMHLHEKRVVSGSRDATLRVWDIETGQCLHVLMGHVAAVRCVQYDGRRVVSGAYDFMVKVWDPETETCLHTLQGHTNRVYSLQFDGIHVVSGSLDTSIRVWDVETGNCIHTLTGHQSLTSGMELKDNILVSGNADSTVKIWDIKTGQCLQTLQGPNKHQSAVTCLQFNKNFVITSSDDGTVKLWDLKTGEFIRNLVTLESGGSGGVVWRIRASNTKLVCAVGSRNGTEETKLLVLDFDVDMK
GPR151 ag = activates the human receptor GPR151. Q8TDV0. PathHunter beta-arrestin GPR151 cells, luminescence. activation, % at 11.2 µM. actives 1% (n = 650,000). AID 1508602; in the data active = activation above about 4.9%;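 note: 0% = median of compound wells and 100% = cells with positive control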
GPR151 conf act = confirmation of human GPR151 activators; 6,700 tested, under 10 active; activation, % at 11.2 µM; AID 1508609; shares compounds with GPR151 ag; GPR151 PathHunter beta-arrestin cells, luminescence, 90 min; % of EA-reagent control over plate median;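 active = mean percent activation across replicates above the confirmation screen cutoff of 4.91%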
GPR119 ag = counter-screen for GPR151 activators: effect on human GPR119 | shares compounds with GPR151 ag | GPR119 PathHunter beta-arrestin cells, luminescence, 90 min; 0 = compound-well median, 100 = enzyme-acceptor control | activation, % at 11.2 µM | actives 0.3% (n = 6,700) | AID 1508611;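 active = mean percent activation in the counterscreen above 29.09%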;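 note: counterscreen on off-target GPR119 to flag nonselective hits from the GPR151 activator screen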
Starred values were filed as active, the others as inactive; x = no result given; ! = not active in a repeat.

SMILES | TEAD-YAP block | MITF inh | FBW7 activator | GPR151 ag | GPR151 conf act | GPR119 ag
CC(=O)Nc1c2c(nn1-c1ccc(Cl)cc1)CS(=O)(=O)C2 | -3.3 | 14.2 | 0.8 | 7.8* | -0.1 | -1.5
Cc1ccc2[nH]c3c(c2c1)CCCC3NC(=O)CCl (stereo unspecified) | 87.8* | 0.0 | 0.0 | 7.3* | 1.0 | -0.8
Cc1ccc(-n2ncc3c(NCc4cccnc4)ncnc32)c(C)c1 | 2.3 | 5.7 | 0.1 | 8.5* | -0.7 | -3.2
CC1(C)Cc2c(C#N)c(N3CCCC3)nc(-c3ccco3)c2CO1 | 0.4 | -4.0 | 0.0 | 11.6* | 0.8 | 3.7
Cc1ccc(C)c(N(CC(=O)NC(C(C)C)C(C)C)S(C)(=O)=O)c1 | 2.0 | 1.1 | -0.1 | 5.9* | -0.5 | 3.3
O=[N+]([O-])c1ccccc1N1CCN(S(=O)(=O)c2ccc3ccccc3c2)CC1 | 6.1 | 0.6 | -0.4 | 3.2 | x | x
S=C(Nc1ccc2c(c1)OCO2)Nc1ccc(Cl)cn1 | -18.6 | 18.1 | 0.0 | 0.0 | x | x
COc1cc(=O)n2c(c1C(=O)NCc1ccsc1)CCN(C(=O)c1nonc1C)CC2 | -4.9 | -5.1 | 0.1 | 10.3* | 0.2 | 11.5
CCOc1ccc(/C(O)=C2/C(=O)C(=O)N(Cc3cccnc3)C2c2ccc(C)cc2)cc1C (stereo unspecified) | -5.5 | -6.8 | 0.0 | 0.2 | x | x
O=C(Cc1ccccc1)N1CCC(C(=O)N2CCN(c3ccccc3)CC2)CC1 | 3.7 | 0.0 | 0.3 | -1.8 | x | x
COC(=O)c1ccc(C(=O)OC)c(NS(=O)(=O)c2ccc(OC)c(Cl)c2Cl)c1 | -5.7 | 12.4 | 1.0 | 9.5* | 0.5 | -13.9
COc1ccc(Cn2nccc2N)cc1OC | -2.3 | 2.0 | 0.3 | 13.8* | 2.0 | 7.0
COCCNCCCOc1ccc(C)cc1[N+](=O)[O-] | -0.9 | 30.5 | -0.1 | 7.3* | -0.9 | -8.8
CN1C(=O)C2CCC(N)CC2C1=O (stereo unspecified) | 1.8 | 6.9 | 0.1 | 0.9 | x | x
O=S(=O)(Cc1ccccc1)N1CCN(c2ccc(F)cc2)CC1 | 4.8 | -9.6 | 0.9 | 0.0 | x | x
CCCc1cc(C(=O)N2CCc3nnc(Cc4ccccc4)n3CC2)n(C)n1 | 3.8 | -1.1 | 0.6 | 0.1 | x | x
COC(=O)c1cc(Nc2cccc(F)c2)c2cccc(OC)c2n1 | 4.0 | -13.9 | 0.0 | 7.9* | 0.3 | -2.6
Cn1c(=NC(=O)CS(=O)(=O)c2ccccc2)sc2ccccc21 | -25.1 | 12.2 | 0.0 | 5.0* | -0.7 | -3.0
Cn1nnc2cc(NC(=O)Nc3ccc(Br)cc3)ccc21 | -91.8 | 0.5 | 0.0 | 5.9* | -0.4 | 0.9
CN1CCN(/N=C(\NO)c2nonc2N)CC1 | -24.8 | -18.4 | 0.2 | 12.8*! | 0.0 | -1.1
O=C(C1CCCO1)N(c1ccc(Cl)cc1)C1C=CS(=O)(=O)C1 (stereo unspecified) | -9.4 | 9.9 | 0.0 | 9.6* | 0.5 | 1.5
O=C(CSc1nc2ccccc2o1)Nc1ccccc1C(F)(F)F | -16.5 | 9.5 | 0.1 | 5.2* | 1.5 | 4.7
O=C(CCc1ccccc1)Nc1ccnn1C1CCN(C2CCCCC2)CC1 | -5.0 | 10.4 | 0.0 | -0.1 | x | x
Cc1ccc(CN=Cc2c(NCc3ccc(C)cc3)nc3ccccn3c2=O)cc1 | -16.4 | 1.4 | -0.2 | 5.3* | -0.2 | -0.9
CCC(C(=O)NCCCN1CCOCC1)n1ncn2c(cc3occc32)c1=O (stereo unspecified) | 0.4 | 10.9 | 0.1 | 9.9* | 1.1 | 6.9
SMILES | TEAD-YAP block | MITF inh | FBW7 activator | GPR151 ag | GPR151 conf act | GPR119 ag
N#Cc1ccc(C(c2nnnn2C2CCCC2)N2CCOCC2)cc1 (stereo unspecified) | -45.2 | 4.2 | -0.1 | -0.9 | x | x
COCCn1c(C)cc2c(c1=O)C(c1ccc(Cl)cc1)C(C(=O)OC)=C(N)O2 (stereo unspecified) | 7.6 | -2.9 | -0.1 | 0.0 | x | x
Nc1c[n+]2c(n1-c1ccc(Br)cc1)CCCCC2 | 3.2 | 1.4 | 0.0 | 0.6 | x | x
Cn1c(Nc2nc3ncnc(NCCOc4ccccc4)c3[nH]2)nc2ccccc21 | 6.1 | 20.0 | -0.4 | 4.9* | -0.6 | -10.2
COc1ccc(CCNC(=O)CCCN2C(=O)c3cccc4cccc(c34)C2=O)cc1OC | 5.7 | -3.5 | 0.1 | 1.9 | x | x
CC(=O)N/N=C/c1ccc(-c2ccc([N+](=O)[O-])cc2Br)o1 | 8.0 | -25.1 | -0.2 | -1.5 | x | x
c1ccc(OCCNc2ncnc3nc(Nc4nccc5ccccc45)[nH]c23)cc1 | -2.2 | 14.2 | -0.2 | 1.7 | x | x
O=C(CSc1nnnn1C1CCCCC1)N1CCCCC1 | -47.4 | -20.2 | 0.0 | 5.0* | -0.6 | -7.0
COc1cccc(OC)c1OCC(O)CN1CCN(c2ccccn2)CC1 (stereo unspecified) | 4.0 | 5.6 | 0.0 | -2.2 | x | x
Cc1cccn2c(=O)c3c(nc12)CCN(C(=O)Nc1cccc(F)c1)C3 | -2.2 | 6.9 | 0.4 | 0.2 | x | x
Cn1cnnc1SCCNC(=O)c1ccc(OCC(=O)C2CC2)cc1 | 0.5 | 7.2 | 0.1 | 6.9* | -0.4 | 12.4
COCCn1c(C)cc2c(c1=O)C(c1ccc(Cl)cc1Cl)C(C(=O)OC)=C(N)O2 (stereo unspecified) | 0.3 | 9.9 | 0.1 | 7.1* | 0.7 | -6.0
CCOC(=O)c1c(NC(=O)COc2ccc3c(c2)OCO3)sc2c1CCCC2 | 3.5 | -13.2 | -0.1 | 5.4* | 0.2 | 9.9
COc1ccccc1NC(=O)C(=O)N1N=C(C2CCCCC2)CC1(O)C(F)(F)F (stereo unspecified) | 3.7 | 11.0 | 0.0 | -0.8 | x | x
Cc1cc2ccccc2c(=O)n1CC(=O)N1CCN(c2ccccn2)CC1 | 10.1 | -1.8 | 0.1 | 7.2* | 0.2 | -9.0
COC(=O)COc1cc(C)cc2oc(=O)c(CC(=O)OC)c(C)c12 | 1.4 | 10.2 | 0.0 | 6.1* | 0.3 | 11.3
COc1ccc(CCN2C(=O)CC(Cc3ccc(Br)cc3)C2=O)cc1OC (stereo unspecified) | -4.3 | -0.3 | 0.1 | 5.6* | -0.7 | -6.8
C=CCNC(=O)N1CCc2nc(-c3ccc(OC)cc3C)c3c(c2C1)CO[C@@H](c1ccccc1)C3 | x | 2.0 | -0.1 | 0.5 | x | x
Nc1nonc1-c1nc2ccccc2n1CC(=O)Nc1ccccc1-c1ccccc1 | -11.0 | 6.6 | 0.0 | 2.5 | x | x
COc1cccc(CC(=O)N2CCc3nnc(CNC(=O)CCc4cccnc4)n3CC2)c1 | -2.5 | 2.5 | -0.1 | 5.7* | 0.1 | 4.8
O=C(Cc1ccc(F)cc1)Nc1c2c(nn1-c1ccc(F)cc1)CS(=O)(=O)C2 | 5.5 | 2.8 | 0.2 | 5.3* | 0.0 | 8.0
Cc1c(Cl)c(C(F)(F)F)nn1CC(=O)Nc1cccc2ccccc12 | 7.8 | 14.4 | 0.1 | 0.4 | x | x
Cc1cccc2nc(Cn3ccccc3=O)cn12 | -1.3 | 12.7 | 0.0 | 0.0 | x | x
COC(=O)C(Cc1ccccc1)NC(=O)/C=C/c1cccc([N+](=O)[O-])c1 (stereo unspecified) | -2.5 | -10.4 | 0.2 | 0.4 | x | x
COc1cccc(-n2c(=S)sc3c(=O)n(-c4ccc(F)cc4)c(SC)nc32)c1 | -9.4 | 11.4 | -0.1 | 0.3 | x | x
